An excerpt weighted towards active compounds, which were near 19% of everything screened.
HT1080NT lethal – kills 2HG-producing HT-1080-NT fibrosarcoma cells. 360,000 tested, 1.6% active. Potency, µM (top dose mostly 46.1 µM), for inactives: at the highest dose activity, negative = less viability, usual class: cytotoxic. AID 686970. HT-1080-NT fibrosarcoma viability, CellTiter-Glo ATP luminescence, 48 h;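 further: NT is the 2HG producing partner of a matched IDH1 knockdown line; potency means the concentration at half of the fitted maximal effect; 0% = DMSO-treated cells and -100% = media-only wells without cells; nearly all actives have a fitted effect of over 55% in size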
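Luminescent CellTiter-Glo readout after 48 hours of compound exposure at 37 degrees C defined viability of HT-1080-NT cells. Activity was normalized to DMSO wells and cell-free media wells; concentration-response curves were fitted and assigned curve classes.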
IL-1B inflam inh – inflammasome signaling inhibition, IL-1 beta readout. THP-1 LPS/ATP IL-1B secretion, AlphaLISA, 16 h; hits give low values. activity change, % at 57.5 µM. 360,000 tested, 4.7% active; in the data active means activity change below about -50%; inconclusive means mostly about -30% to -49%
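THP-1 cells pretreated 1 hr with compounds (up to 57.5 uM final), then stimulated with LPS (250 ng/mL final) plus ATP (1.25 mM final); secreted IL-1B measured by AlphaLISA after 16 hr, decreased signal indicating inhibition.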
ELG1 repair inh – ELG1-dependent DNA repair inhibition; HEK293T ELG1-luciferase reporter, luminescence, 16 h; DNA damage induced by 5-fluorouridine; Potency, µM (top dose mostly 46.1 µM), for inactives: top-dose activity change, negative = inhibition, usual class: inhibitors; 330,000 tested, 2.3% active; further: potency means the concentration at half of the fitted maximal effect; nearly all actives have a fitted effect of over 55% in size
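Cells (2,000 per well) received 5-fluorouridine plus test compound or DMSO and were incubated 16 hr at 37 °C, 5% CO2. Luciferase activity was read by luminescence 30 min after ONE-Glo addition; signal suppression marked inhibition of damage-induced ELG1 function.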
TDP1 cell CPT – growth inhibition of DT40 Tdp1-/-;hTDP1 cells with camptothecin (screen for TDP1 inhibitors) | chicken DT40 Tdp1-/-;hTDP1 cells + 20 nM CPT, ATP luminescence, 48 h | Potency, µM (top dose mostly 46.2 µM), for inactives: top-dose activity change, negative = growth inhibition, usual class: inhibitors | 420,000 tested, 12% active | AID 686979; further: potency means the concentration at half of the fitted maximal effect; nearly all actives have a fitted effect of over 55% in size
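Cell growth measured by CellTiter-Glo luminescence after a minimum 48 h, 37 C compound exposure with 20 nM CPT in Tdp1-knockout DT40 cells stably expressing hTDP1, seeded 400/well; qHTS titration format.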
HT1080 IDH1KD tx – HT-1080 IDH1 knockdown cell toxicity (counter line) | HT-1080 IDH1 knockdown viability, ATP luminescence, 48 h | Potency, µM (series often up to 46.1 µM), for the others: at the highest dose activity, negative = toxicity, most hits filed as cytotoxic | 360,000 tested, 2% active;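 further: potency means the concentration at half of the fitted maximal effect; 0% = DMSO wells and -100% = cell-free medium wells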
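Viability of IDH1-knockdown HT-1080 fibrosarcoma cells was assessed by CellTiter-Glo after 48 h at 37 °C with titrated compound; concentration-effect curves were classified by fit quality and response size.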
TDP1 cell noCPT – qHTS for Inhibitors of human tyrosyl-DNA phosphodiesterase 1 (TDP1): qHTS in cells in absence of CPT. 420,000 tested, 15% active. Potency, µM (series often up to 46.2 µM), for inactives: at the highest dose activity change, negative = growth inhibition, most hits filed as inhibitors. DT40 Tdp1-/- hTDP1 cells, no CPT, ATP luminescence, 48 h. AID 686978, 2013; further: potency means the concentration at half of the fitted maximal effect; nearly all actives have a fitted effect of over 55% in size
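No-CPT arm: Tdp1-/-;hTDP1 DT40 cells (400/well) plus compounds, incubated ≥48 hr at 37 °C. Readout CellTiter-Glo luminescence.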
Starred values were filed as active, the others as inactive; ? = inconclusive; nt = no result given. Unless noted, the call rests on the fitted dose curve; in most records, active means well fitted curve in the direction sought with a large enough effect; inconclusive means small, poorly fitted or top-dose-only effect, or another doubt; inactive means no such curve, though single readings can be large; an effect the other way counts as inactive or inconclusive. Unless noted, on the % scale 0 is the no-effect control and ±100 the full control effect.

SMILES	HT1080NT lethal	IL-1B inflam inh	ELG1 repair inh	TDP1 cell CPT	HT1080 IDH1KD tx	TDP1 cell noCPT
O=c1oc2ccccc2c(NC(c2ccccc2)c2ccccc2)c1[N+](=O)[O-]	-4%	-5	-3%	?	-26%	?
Cc1cc(N2CCCC2)ccc1/C=C1\NC(=S)N(C)C1=O	-3%	-10	?	4.6µM*	-13%	3.3µM*
Cc1cc(NCCCN(C)C)n2c(nc3ccccc32)c1C#N	3%	-18	-5%	-22%	10%	?
CC(C)(C)c1ccc(C(=O)N2CCC(C(=O)c3ccccc3)CC2)cc1	-13%	-75*	-29%	18µM*	-18%	21µM*
CCOCc1cc(CN2CCN(c3cccc(C(F)(F)F)c3)CC2)c(O)c2ncccc12	nt	nt	nt	6.5µM*	nt	6.5µM*
O=C(Cc1ccsc1)N1CCN(S(=O)(=O)c2ccccc2F)CC1	-8%	15	19%	-16%	1%	-1%
CN(C)CCNc1nc2sc3c(c2c(=O)n1-c1ccc(F)cc1)CCCCC3	23µM*	-54*	10%	21µM*	?	?
COc1cc(/C=N/Nc2ccccc2)ccc1OC(=O)c1cccs1	-25%	6	?	-7%	?	-2%
CCOC(=O)Cn1cc(/C=C(/C#N)C(=O)NC(C)C)c2ccccc21	5%	-1	5%	19%	2%	0%
Cc1cccc(S(=O)(=O)c2cn(C)c3cc(N4CCN(c5ccccc5)CC4)c(F)cc3c2=O)c1	nt	nt	nt	4%	nt	-15%
CCOc1ccccc1NC(=O)Cn1c(=O)n(CCCCC(=O)NCCCOC)c(=O)c2ccccc21	nt	nt	nt	-13%	nt	-16%
N#CCCn1c(=O)c(-c2ccc(F)cc2)nc2cnc(Oc3ccccc3)nc21	nt	nt	nt	12%	nt	-19%
CNC(=O)N(O)C1N(/N=C/c2ccc(C)cc2)C(=S)SC1(C)C (stereo unspecified)	2%	7	2%	-17%	-9%	-2%
C[C@@H]1COC(=O)[C@@H](CC(=O)OC(C)(C)C)C/C=C\C[C@H](CC(=O)N(CCO)Cc2ccccc2)C(=O)N1	16%	17	17%	?	18%	?
FC(F)(F)c1ccc(C2[C@H]3CN(Cc4ccc(-c5ccccc5)cc4)[C@H](c4ccccc4)C34CC2(c2ccccc2)C4)cc1 (stereo partly specified)	11%	10	-1%	?	12%	?
COc1ccc(-c2ccc(C(=O)Nc3cccc(NS(C)(=O)=O)c3)c3occc23)c(C)c1	?	-10	nt	16µM*	?	?
Cc1cc(Nc2cccc([N+](=O)[O-])c2)c2cccc(C)c2n1	?	-95*	0%	?	-28%	21µM*
COc1ccc(-c2nc3sc(CCNC(=O)c4cc(Cl)ccc4OC)c(C)n3n2)cc1	nt	nt	nt	16µM*	nt	13µM*
CCCN1CCC(=NNc2ccc(S(=O)(=O)N(CC)CC)cc2[N+](=O)[O-])CC1	8.2µM*	-1	?	2.1µM*	5.8µM*	2.6µM*
O=C(Nc1ccccc1F)C(Cc1ccccc1)N1Cc2ccccc2C1=O (stereo unspecified)	nt	nt	nt	-5%	nt	-16%
O=C(NC1CCCC1)C(c1ccc(F)cc1)N(Cc1ccc(F)cc1)C(=O)CCl (stereo unspecified)	8%	-104*	-16%	3.3µM*	9%	4.6µM*
N#Cc1ccc(C23CC4(C2)[C@H](CN(Cc2cccnc2)[C@@H]4c2ccccc2)C3c2ccccc2)cc1 (stereo partly specified)	-29%	15	?	9.2µM*	?	7.3µM*
COc1ccc(-c2ccc(C(=O)Nc3cccc(Oc4ccccc4)c3)c3occc23)c(C)c1	-1%	7	nt	23µM*	-19%	16µM*
COC(=O)CN1C(=S)N(c2ccc(Cl)cc2)C(=O)C1CC(=O)Nc1ccccc1 (stereo unspecified)	8%	0	-16%	-15%	9%	-17%

Screening data deposited in PubChem by National Center for Advancing Translational Sciences (NCATS).
